# PubChem BioAssay
# Activity calls are given as the source filed them. Unless noted, no rule for the calls is given here.
# Assays:
# [1] = test system: XIP peptide (Xip251-270) binding; assay: XIP fragment 251-270 binding compounds – biochemical, small-molecule microarray, fluorescence 635/667 nm, 0.1 µg/mL protein, primary screen (AID 1182); details: fluorescent protein binding, 635 nm, higher = more signal, called active from +8 up or from −8 down
# XIP peptide (Xip251-270) = assay: compounds binding XIP fragment 251-270 – biochemical, small-molecule microarray, fluorescence 635/667 nm, 0.5 µg/mL protein, primary screen (AID 1183); details: fluorescence 635 nm, higher = more signal
# [2] = blood-stage malaria parasite viability loss – strain 3D7, DAPI fluorescence, 100 nL, primary screen (AID 1184);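 also: parasites grown inside human red blood cells in medium with human serum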; details: P. falciparum 3D7 growth, 3 d, higher = more signal
# [3] = target: Homeobox protein Hox-A13 (Mus musculus) (UniProt Q62424); assay: disruptors of Hoxa13 oligonucleotide interaction – biochemical, fluorescence polarization, labeled oligonucleotide, primary screen (AID 1185); details: Hoxa13:DNA binding, 15 min, higher = more signal, called active from +8 up or from −8 down
# [4] = blockers of DNA damage checkpoint Chk1 activation – imaging, HeLa, hydroxyurea, phospho-Chk1 antibody, percent positive cells, primary screen (AID 1186); details: hydroxyurea-induced phospho-Chk1 immunofluorescence imaging, higher = more signal
# [5] = blockers of DNA damage checkpoint Chk1 activation – imaging, HeLa, hydroxyurea, phospho-Chk1 nuclear intensity, primary screen (AID 1187); details: hydroxyurea-induced phospho-Chk1 immunofluorescence imaging, higher = more signal
# Sequence of Homeobox protein Hox-A13 (Mus musculus) (Q62424 whole entry, looked up): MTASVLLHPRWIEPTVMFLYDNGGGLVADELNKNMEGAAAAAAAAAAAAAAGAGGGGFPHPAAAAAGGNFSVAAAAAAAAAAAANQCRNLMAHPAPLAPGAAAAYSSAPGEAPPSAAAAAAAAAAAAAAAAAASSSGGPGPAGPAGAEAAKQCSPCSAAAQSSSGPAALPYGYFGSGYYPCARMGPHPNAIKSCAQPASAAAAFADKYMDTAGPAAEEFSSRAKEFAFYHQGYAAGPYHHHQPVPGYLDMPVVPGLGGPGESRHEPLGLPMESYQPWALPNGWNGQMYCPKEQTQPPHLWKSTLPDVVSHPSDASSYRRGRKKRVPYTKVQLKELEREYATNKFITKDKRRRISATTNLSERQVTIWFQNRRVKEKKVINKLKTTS
Structure (SMILES),composite z-score [1],composite z-score (XIP peptide (Xip251-270)),z-score [2],z-score [3],z-score [4],z-score [5]
C=CCNC(=O)[C@@H]1[C@H]2C(=O)O[C@H](c3ccccc3)[C@H](c3ccccc3)N2[C@H](c2ccccc2OCCO)[C@@]12C(=O)Nc1ccc(C#CCC(C(=O)OC)C(=O)OC)cc12,1.56 (inactive),0.343,-2.1,-3.02 (inactive),0.0648 (inactive),-0.246 (inactive)
COc1cc2c(cc1O)C(c1cccs1)N(Cc1cc3c(cc1Br)OCO3)CC2 (centres undefined),-0.177 (inactive),0.867,-1.57,-1.01 (inactive),-0.117 (inactive),0.128 (inactive)
C=CCC(OC(C)=O)[C@@H]1[C@@H](N(Cc2ccc(-c3ccccc3)cc2)C(=O)c2ccc(-c3ccccc3)cc2)c2cc(OCCCO)ccc2N1C(=O)c1ccc2ccccc2c1 (some centres undefined),-0.29 (inactive),-0.482,0.248,-0.68 (inactive),0.215 (inactive),-0.144 (inactive)
CC(C)[Si]1(C(C)C)OCc2cc(-c3ccc(-c4ccc(Cl)c(Cl)c4)o3)nc(-c3ccccc3)c21,-0.325 (inactive),0.716,0.138,-2.02 (inactive),-0.611 (inactive),-0.577 (inactive)
C=C[C@@H](OC)[C@H](OC(=O)Nc1ccc(OC)cc1)c1ccc(O)c(F)c1,0.65 (inactive),0.741,-0.825,-2.8 (inactive),-0.528 (inactive),-1.17 (inactive)
COC(=O)c1c(CC[C@@H](CO)NC(=O)N2CCC[C@H]2Cn2cc(C3(O)CCCCC3)nn2)oc(C(C)=O)c1C(=O)OC,0.812 (inactive),0.499,-0.373,-4.77 (inactive),-0.125 (inactive),-0.0208 (inactive)
NCCCCCCNC(=O)[C@@H]1C[C@@H]2C(=O)N[C@@H](CCCCN)C(=O)N2[C@@H]1c1ccc(O)cc1,2.07 (inactive),0.739,-0.978,-1.72 (inactive),-0.546 (inactive),-0.123 (inactive)
COC(=O)[C@@]1(Cc2ccc(OC)cc2)[C@H]2c3cc(C(=O)N(C)C)n(Cc4ccc(OC(F)(F)F)cc4)c3C[C@H]2CN1C(=O)c1ccccc1,-0.202 (inactive),0.112,-1.42,-5.65 (inactive),0.154 (inactive),-0.666 (inactive)
CCCCCC1=C2CNC(C)(C(=O)OC)C=C2C(C)C1=O (centres undefined),-0.22 (inactive),-0.513,0.157,-5.3 (inactive),1.37 (inactive),1.45 (inactive)
CC1CC/C=C\[C@H]2OC34C=CCN(C(C)C)C(=O)[C@H]3N(CCO)C(=O)[C@@H]4C2C(=O)O1 (some centres undefined),-0.319 (inactive),-0.472,-1.22,-2.91 (inactive),0.147 (inactive),0.0498 (inactive)
CCOC(=O)C1=CC[C@@H](c2ccccc2F)N(S(=O)(=O)c2ccc(C)cc2)[C@H]1c1ccccc1,-0.0895 (inactive),0.563,-2.02,1.41 (inactive),0.0286 (inactive),-0.82 (inactive)
CC(CO)N1C(=O)[C@]2(C)C3C(=O)OCCC/C=C\[C@H]3OC23C=CCN(c2ccc(Cl)cc2)C(=O)[C@@H]13 (some centres undefined),-0.356 (inactive),0.725,0.416,-3.59 (inactive),0.0747 (inactive),0.651 (inactive)
COc1ccc([Si](C)(C)[C@@H]2[C@@H](CCO)O[C@]3(C(=O)N(Cc4ccccc4)c4ccc(N5CCOC5=O)cc43)[C@H]2C)cc1,0.849 (inactive),0.869,-2.79,-1.94 (inactive),-1.29 (inactive),-1.14 (inactive)
COc1cccc(C)c1NC(=O)O[C@H]1[C@H](OC(=O)Nc2ccc3c(c2)OCO3)[C@@H](OC(=O)Nc2ccc3c(c2)OCO3)[C@@H](OC)O[C@@H]1CO,0.519 (inactive),-0.0963,-2.44,-10.8 (active),-0.088 (inactive),-0.224 (inactive)
COc1ccc([Si](C)(C)[C@@H]2[C@@H](CC(=O)N3CCC[C@H]3CO)O[C@]3(C(=O)N(Cc4cccc(N5C(=O)COc6ccccc65)c4)c4ccccc43)[C@H]2C)cc1,0.527 (inactive),0.608,-0.317,-2.42 (inactive),-0.167 (inactive),-0.614 (inactive)
CCCC[C@@H](O)C1=C(COc2ccccc2)C[C@H]2C(=O)N(Cc3ccccc3)C(=O)[C@H]2[C@H]1CO,-0.243 (inactive),0.374,0.131,-7.37 (inactive),-0.782 (inactive),-0.513 (inactive)
O=C(Cc1ccccc1)[C@H]1C2C=CCCC(c3ccccc3)=C2CN1Cc1ccccc1 (some centres undefined),1.11 (inactive),-0.0929,0.979,-2.16 (inactive),-0.171 (inactive),0.213 (inactive)
O=C(NCCN1CCOCC1)[C@@H]1c2ccccc2C(=O)N(C2Cc3ccccc3C2)[C@H]1c1ccc(CO)cc1,1.54 (inactive),0.584,-0.98,-3.28 (inactive),-0.61 (inactive),-0.411 (inactive)
N[C@@H](Cc1ccccc1)C(=O)NCc1cn(Cc2ccccc2)nn1,-0.221 (inactive),-0.984,-0.581,-0.368 (inactive),-0.167 (inactive),0.0852 (inactive)
CC(C)NC(=O)[C@@]1(C)c2ccccc2C(=O)N(Cc2ccc(OC(F)(F)F)cc2)[C@H]1c1ccc(CO)cc1,0.697 (inactive),0.836,-1.75,-3.07 (inactive),-0.0939 (inactive),-0.0444 (inactive)
COc1ccc([Si](C)(C)[C@@H]2[C@@H](CC(=O)N(CCO)Cc3ccccc3)O[C@]3(C(=O)N(Cc4cccc(N5CCCCC5=O)c4)c4ccccc43)[C@H]2C)cc1,0.0247 (inactive),0.709,-2.44,-1.13 (inactive),0.405 (inactive),0.797 (inactive)
CCOC(=O)[C@@H]1CCCCN1C(=O)C(=O)OC,0.636 (inactive),0.271,1.99,0.731 (inactive),0.284 (inactive),-0.0933 (inactive)
O=C1N(Cc2ccccc2)c2ccccc2C[C@]12N=C(c1ccc(OCCCO)cc1)O[C@@H]2c1ccccc1,-0.12 (inactive),0.59,-2.37,-3.59 (inactive),-0.0747 (inactive),-0.154 (inactive)
CCCCCCc1nc(Cc2cc(OC)c(OC)c(OC)c2)cc2c1[Si](C(C)C)(C(C)C)OC2,0.181 (inactive),0.0776,-2.67,-3.54 (inactive),-1.16 (inactive),-0.743 (inactive)
